Results from PubChem BioAssay (Tox21).
Results filed as inconclusive are left out. Activity calls are given as the source filed them. Unless noted, the call rests on the fitted dose curve; in most records, active means well fitted curve in the direction sought with a large enough effect in the repeat runs; inconclusive means weak or mixed curves; inactive means no such curve, though single readings can be large; an effect the other way counts as inactive or inconclusive.

Columns and labels:
[1] = qHTS RealTime-Glo MT Cell Viability Assay in HEK293 cells - 24 hour (AID 1224886); further: top concentration of the series differs between compounds; nearly all actives have a fitted effect of over 50% in size
Procedure, shortened: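 Cells + reagent dispensed (600 cells/well, HEK293) → 5 h at 37 C/5% CO2 → 23 nL compound in DMSO pinned → 40 h at 37 C → luminescence read at 0, 8, 16, 24, 32, 40 h.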

[2] = qHTS RealTime-Glo MT Cell Viability Assay in HEK293 cells - 8 hour (AID 1224887); further: top concentration of the series differs between compounds; nearly all actives have a fitted effect of over 50% in size
Procedure, shortened: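 Tox21 screen in HEK293 using RealTime-Glo MT chemistry, with cells and reagent co-dispensed. Luminescence proportional to viable cell number was captured at intervals during 40 h compound exposure at 37 C.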

[3] = A CellTox Green Cytotoxicity Assay to monitor cytotoxicity in HEK293 cells - 16 hour (AID 1224888); further: nearly all actives have a fitted effect of over 35% in size
Procedure, shortened: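 Seeding of HEK293 cells together with cytotoxicity dye preceded a 5 h incubation at 37 C/5% CO2. Test compounds in DMSO were then added and fluorescence monitored across 40 h.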

[4] = qHTS RealTime-Glo MT Cell Viability Assay in HepG2 cells - 0 hour (AID 1224889); further: nearly all actives have a fitted effect of over 50% in size
Procedure, shortened: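 Real-time, nonlytic viability: 600 HepG2 cells/well mixed with NanoLuc enzyme plus prosubstrate; 5 h settle, compound (DMSO) added by pintool; luminescence monitored over 40 h at 37 C.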

[5] = qHTS assay to identify small molecule antagonists of the estrogen receptor alpha (ER-alpha) signaling pathway using the BG1 cell line in the presence of 0.1 nM 17-beta-estradiol - cell viability counter screen (AID 1259241); further: nearly all actives have a fitted effect of over 40% in size
Procedure, shortened: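 Following 5 days in phenol red-free medium with charcoal-stripped serum, VM7Luc4E2 cells received test compounds alongside 0.1 nM 17beta-estradiol (final) at 37C for 22 hr. Live cells were then quantified via protease-substrate fluorescence.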

[6] = qHTS assay to identify small molecule antagonists of the androgen receptor (AR) signaling pathway using the MDA cell line in the presence of 0.5 nM R1881 - cell viability counter screen (AID 1259242); further: nearly all actives have a fitted effect of over 45% in size
Procedure, shortened: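 R1881 at 0.5 nM final stimulated MDA-kb2 cells during 16 hr compound treatment at 37C. Cytotoxicity read: CellTiter-Fluor fluorescence after 30 min.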

[7] = qHTS assay to identify small molecule phospholipidosis (PLD) inducers (AID 1259344; active means well fitted curve in the direction sought with a large enough effect; an effect the other way counts as inactive or inconclusive)
Procedure, shortened: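 Phospholipidosis is scored by imaging LipidTOX-stained pits in HepG2 cells exposed to compound for 24 h at 37 C; pit counts and integrated intensities per well and per cell serve as outputs.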

[8] = qHTS assay to identify small molecule HDAC inhibitors (AID 1259364);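 further: wild-type HCT-116 cells with endogenous class I/II HDAC activity; top concentration of the series differs between compounds; nearly all actives have a fitted effect of over 45% in size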
Procedure, shortened: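 Relative class I and II HDAC activity is taken from the luminogenic signal in HCT-116 cells, with compound exposure 2 hr and reagent development 30 min at room temperature.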

[9] = qHTS assay to identify small molecule HDAC inhibitors - cell viability counter screen (AID 1259365); further: series mostly up to about 92 µM; nearly all actives have a fitted effect of over 50% in size
Procedure, shortened: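 HCT-116 wild-type, overnight attachment; 2hr drug exposure, 37C; CellTiter-Glo luminescent ATP readout after 30min RT.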

[10] = qHTS assay to identify small molecule agonists of the sonic hedgehog signaling (Shh) pathway - cell viability counter screen (AID 1259366); further: nearly all actives have a fitted effect of over 50% in size
Procedure, shortened: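 Compounds in DMSO were pin-transferred onto 3T3 Gli1-Luc cells that had settled 4hr; plates then stood 24hr at 37C and 5% CO2. One hour before the end, CellTiter-Fluor was added and fluorescence recorded.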

[11] = qHTS assay to identify small molecule antagonists of the sonic hedgehog signaling (Shh) pathway - cell viability counter screen (AID 1259367); further: nearly all actives have a fitted effect of over 55% in size
Procedure, shortened: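 Cells: 3T3 Gli1-Luc, 2,000/well, 4 hr pre-incubation. Compounds in DMSO, then conditioned medium. Incubation 24 hr, 37C, 5% CO2. CellTiter-Fluor at 23 hr, 1 hr, fluorescence.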

[12] = qHTS assay to identify small molecule agonists of the sonic hedgehog signaling (Shh) pathway (AID 1259368; calls by dose curve;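 further: NIH/3T3-derived 3T3Gli1-Luc cells carrying a stable Gli1-driven firefly luciferase reporter; series mostly up to about 92 µM; nearly all actives have a fitted effect of over 15% in size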)
Procedure, shortened: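 Mouse fibroblast (NIH/3T3) reporter cells with stably integrated Gli1-Luc were treated 24 hr with compound; firefly luciferase luminescence served as the read-out.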

[13] = qHTS assay to identify small molecule antagonists of the sonic hedgehog signaling (Shh) pathway (AID 1259369; calls by dose curve; further: nearly all actives have a fitted effect of over 45% in size)
Procedure, shortened: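 Conditioned medium drives Shh signalling in 3T3Gli1-Luc cells; compounds in DMSO co-applied, 24hr at 37 C, then luciferase luminescence.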

[14] = biological target: Estrogen receptor beta (Homo sapiens) (UniProt Q92731); experiment: qHTS assay to identify small molecule agonists of the estrogen receptor beta (ER-beta) signaling pathway (AID 1259377; active means well fitted activation curve with a large enough effect in the signal ratio in the repeat runs, not every such curve was filed as active; the % refers to the signal ratio)
Procedure, shortened: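 qHTS in ER-beta-UAS-bla HEK293T cells: 6 hr settling, then 16 hr compound at 37C, then LiveBLAzer substrate 2 h at RT before fluorescence reading.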

[15] = qHTS assay to identify small molecule agonists of the androgen receptor (AR) signaling pathway in the presence of an antagonist - cell viability counter screen (AID 1259379);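 further: MDA-kb2 human breast cancer cells carrying an MMTV luciferase reporter; series mostly up to about 92 µM; nearly all actives have a fitted effect of over 25% in size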
Procedure, shortened: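 A CellTiter-Fluor read-out measured viability of MDA-kb2 reporter cells (MMTV promoter with AR and GR response elements). Treatment: nilutamide 3.0uM final with compounds at 15 concentrations, 16 hr, 37C, 0% CO2.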

[16] = qHTS assay to identify small molecule agonists of the estrogen receptor beta (ER-beta) signaling pathway - cell viability counter screen (AID 1259380); further: nearly all actives have a fitted effect of over 30% in size
Procedure, shortened: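 Cells used were ER-beta-UAS-bla HEK293T in medium with 2% charcoal-stripped FBS. They were treated for 16 hr at 37C. Viability came from CellTiter-Glo luminescence.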

[17] = A CellTox Green Cytotoxicity Assay to monitor cytotoxicity in HepG2 cells - 8 hour (AID 1224890); further: nearly all actives have a fitted effect of over 45% in size
Procedure, shortened: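 Nonlytic assay: viable cells exclude the dye, so fluorescence scales with cell death. HepG2 at 600 cells/well, compounds added after 5 h, signal read across 40 h.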

[18] = biological target: Estrogen receptor (Homo sapiens) (UniProt P03372); experiment: qHTS assay to identify small molecule antagonists of the estrogen receptor alpha (ER-alpha) signaling pathway using the BG1 cell line in the presence of 0.1 nM 17-beta-estradiol (AID 1259244); further: nearly all actives have a fitted effect of over 50% in size
Procedure, shortened: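 VM7Luc4E2; 4xERE-luciferase; 0.1 nM E2 final; 22 h co-incubation, 37C; ONE-Glo luminescence after 30 min at room temperature.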

[19] = biological target: Estrogen receptor beta (Homo sapiens) (UniProt Q92731); experiment: qHTS assay to identify small molecule antagonists of the estrogen receptor beta (ER-beta) signaling pathway (AID 1259378; active means well fitted inhibition curve with a large enough effect in the signal ratio in the repeat runs, not every such curve was filed as active; the % refers to the signal ratio)
Procedure, shortened: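 Antagonist mode: compounds added to beta-lactamase reporter HEK293T ER-beta-UAS cells stimulated with E2 (1nM final), 16 hr at 37C. LiveBLAzer B/G FRET substrate, 2 hours room temperature, fluorescence read-out.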

Measured: Potency

Sequence of Estrogen receptor (Homo sapiens) (P03372 whole entry, looked up): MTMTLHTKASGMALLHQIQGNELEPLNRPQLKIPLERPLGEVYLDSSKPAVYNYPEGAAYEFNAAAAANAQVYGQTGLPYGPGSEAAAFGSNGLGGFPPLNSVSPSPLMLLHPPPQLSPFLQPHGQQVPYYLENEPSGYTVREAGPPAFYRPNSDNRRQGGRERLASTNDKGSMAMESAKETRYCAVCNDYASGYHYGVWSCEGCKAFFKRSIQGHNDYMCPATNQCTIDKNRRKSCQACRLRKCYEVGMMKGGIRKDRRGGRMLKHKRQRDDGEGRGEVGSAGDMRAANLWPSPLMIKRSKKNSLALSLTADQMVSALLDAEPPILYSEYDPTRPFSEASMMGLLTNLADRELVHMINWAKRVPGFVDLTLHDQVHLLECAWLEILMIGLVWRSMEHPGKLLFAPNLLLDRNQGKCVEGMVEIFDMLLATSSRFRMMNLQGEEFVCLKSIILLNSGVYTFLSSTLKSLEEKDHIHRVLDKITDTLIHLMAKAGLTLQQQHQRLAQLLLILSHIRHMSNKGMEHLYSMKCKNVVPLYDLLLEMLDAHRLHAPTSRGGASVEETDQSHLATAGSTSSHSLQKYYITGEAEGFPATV
Sequence of Estrogen receptor beta (Homo sapiens) (Q92731 whole entry, looked up): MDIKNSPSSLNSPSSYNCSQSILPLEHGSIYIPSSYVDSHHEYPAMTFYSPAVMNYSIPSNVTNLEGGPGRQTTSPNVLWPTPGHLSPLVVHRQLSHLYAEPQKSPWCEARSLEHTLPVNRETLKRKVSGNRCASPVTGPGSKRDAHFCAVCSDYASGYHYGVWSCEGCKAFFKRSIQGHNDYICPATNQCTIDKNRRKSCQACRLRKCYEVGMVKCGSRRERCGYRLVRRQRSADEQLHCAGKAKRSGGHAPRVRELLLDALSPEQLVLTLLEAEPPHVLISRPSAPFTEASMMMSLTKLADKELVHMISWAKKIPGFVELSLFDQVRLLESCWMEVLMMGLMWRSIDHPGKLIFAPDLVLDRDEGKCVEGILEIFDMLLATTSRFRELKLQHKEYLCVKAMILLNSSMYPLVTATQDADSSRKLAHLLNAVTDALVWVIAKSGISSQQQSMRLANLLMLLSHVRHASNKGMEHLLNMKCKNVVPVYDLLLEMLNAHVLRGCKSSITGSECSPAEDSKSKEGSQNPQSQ

Cn1c(=O)c2c(ncn2CCO)n(C)c1=O
not listed: [17] | [18] | [19]
inactive: all other assays above

Cc1ccc(C(C)NC(=O)[C@@H](NC(=O)OC(C)C)C(C)C)cc1 (some centres undefined)
not listed: [4] | [7] | [14] | [18] | [19]
inactive: all other assays above

CC(O)CC(C)O (centres undefined)
not listed: [3] | [7] | [11] | [14] | [18] | [19]
inactive: all other assays above

N#Cc1cscn1
not listed: [6] | [7] | [14] | [18] | [19]
inactive: all other assays above

Cc1ccc(N)cc1S(=O)(=O)O
not listed: [3] | [7] | [16]
inactive: all other assays above

Cc1ccnc(N)c1
not listed: [6] | [7] | [8] | [18] | [19]
inactive: all other assays above

O=C[O][Al]([O]C=O)[O]C=O
not listed: [2] | [7] | [10] | [14] | [19]
inactive: all other assays above

CCCCCc1cccc(=O)o1
not listed: [3] | [6] | [7] | [9]
inactive: all other assays above

C=CCSSCCC
not listed: [1] | [2] | [7] | [8] | [11] | [14]
inactive: all other assays above
